Results: PubChem BioAssay (NCATS)
Inconclusive results are not listed. Entries that show only a call come without a potency. The source made the active and inactive calls. Unless noted, calls follow the shape of the dose curve; as a rule, active = well fitted curve in the direction sought with a large enough effect; inconclusive = small, poorly fitted or top-dose-only effect, or another doubt; inactive = no such curve, though single readings can be large; an effect the other way counts as inactive or inconclusive.

Tests used:
[1] = Quantitative High-Throughput drug screen in 47 multiple myeloma cell lines against the NCATS MIPE library collection: KMS28BM_JCRB cell viability assay (AID 1919874); also: nearly all actives have a fitted effect of over 35% in size
Summary of the method: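 500 cells/well per myeloma line exposed to pinned MIPE 4.0 compounds for 48 h at 37 °C, 5% CO2. Viability read as ATP by CellTiter-Glo luminescence, normalised to DMSO-only (100%) and media-only (0%) wells.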

[2] = qHTS drug screen for cell cycle checkpoint inhibitors in PARPi-resistant BRCA-mutant ovarian cancer cell lines. (AID 1963452; calls by dose curve); conditions: PEO1/OlaR viability, CellTiter-Glo luminescence, 96 h, stronger effect = lower value
Summary of the method: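 PEO1, PEO4 and PEO1/OlaR ovarian cancer cells, 600 per well, exposed 96 h at 37C to a dilution series. Viability read by CellTiter-Glo luminescence, normalized to DMSO and empty wells; activity summarized as Z-AUC.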

[3] = qHTS for identification of novel therapeutic agents for treatment of microphthalmiaassociated transcription factor (MiT) renal cell carcinoma (RCC) (AID 1963991); conditions: CellTiter-Glo, 48 h, stronger effect = lower value
Summary of the method: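 Curves over 11 concentrations were fitted to CellTiter-Glo luminescence, scaled between empty wells (0%) and DMSO (100%) viability. Cells were UOK109, UOK124 and UOK145 TFE3-fusion RCC lines at 500/well, exposed 48 hours at 37 C.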

[4] = qHTS profiling for inhibitors of Plasmodium falciparum proliferation (AID 504749); also: nearly all actives have a fitted effect of over 60% in size; conditions: P. falciparum in erythrocytes, SYBR Green DNA, 72 h, at 28.7 µM (top of the series)
Summary of the method: (§1)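 P. falciparum-infected erythrocytes (0.3% parasitemia, 2.5% hematocrit) incubated with compound 72 h at 37 C, 5% CO2. Parasite DNA detected by SYBR Green after lysis, overnight at room temperature; normalised to 0.29 uM artemisinin and DMSO.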

[5] = system: 3D7; test: as above; conditions: P. falciparum in erythrocytes, SYBR Green DNA, 72 h; series mostly up to 28.7 µM
Summary of the method: as §1

[6] = system: 7G8; test: as above; conditions: P. falciparum in erythrocytes, SYBR Green DNA, 72 h; series mostly up to 28.7 µM
Summary of the method: as §1

[7] = system: AA1029; test: as above; conditions: P. falciparum in erythrocytes, SYBR Green DNA, 72 h; series mostly up to 28.7 µM
Summary of the method: as §1

[8] = system: AS120; test: as above; conditions: P. falciparum in erythrocytes, SYBR Green DNA, 72 h; series mostly up to 28.7 µM
Summary of the method: as §1

[9] = system: ATS189; test: as above; conditions: P. falciparum in erythrocytes, SYBR Green DNA, 72 h; series mostly up to 28.7 µM
Summary of the method: as §1

[10] = system: ATS95; test: as above; conditions: P. falciparum in erythrocytes, SYBR Green DNA, 72 h; series mostly up to 28.7 µM
Summary of the method: as §1

[11] = system: C2A; test: as above; conditions: P. falciparum in erythrocytes, SYBR Green DNA, 72 h; series mostly up to 28.7 µM
Summary of the method: as §1

[12] = system: CP185; test: as above; conditions: P. falciparum in erythrocytes, SYBR Green DNA, 72 h; series mostly up to 28.7 µM
Summary of the method: as §1

[13] = system: CP191; test: as above; conditions: P. falciparum in erythrocytes, SYBR Green DNA, 72 h; series mostly up to 28.7 µM
Summary of the method: as §1

[14] = system: CP192; test: as above; conditions: P. falciparum in erythrocytes, SYBR Green DNA, 72 h; series mostly up to 28.7 µM
Summary of the method: as §1

[15] = KB-8-5-11 P-gp reporter qHTS against the NCATS DSHEA and TCM libraries (AID 1919977)
Summary of the method: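 CellTiter-Glo luminescence measured viability after ~72 h exposure (37C, 5% CO2) of KB-8-5-11 cervical adenocarcinoma cells overexpressing P-gp. Colchicine was omitted during assay. Substances were tested as titrations.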

[16] = measured here: PEO1 parental Z-AUC

## CC(C)c1cccc(C(C)C)c1O
[1]
  outcome: inactive
[2]
  Z-AUC: 0.183 (inactive)
[2]; [16]
  Z-AUC: 0.696
[2]; measured here: PEO4 Z-AUC
  Z-AUC: 0.584
[3]; TFE3-RCC UOK109 viability, measured here: UOK109 Z-AUC
  z-score: -1.1
[3]; TFE3-RCC viability, measured here: UOK124 Z-AUC
  z-score: 0.663
[3]; TFE3-RCC viability, measured here: UOK145 Z-AUC
  z-score: 0.666
[4]; parasite line A
  activity, negative = inhibition: 13.6% (inactive)
[4]; parasite line B
  activity, negative = inhibition: 4.13% (inactive)
[5]
  Potency: inactive
[6]
  Potency: inactive
[7]
  Potency: inactive
[8]
  Potency: inactive
[9]
  Potency: inactive
[10]
  Potency: inactive
[11]
  Potency: inactive
[12]
  Potency: inactive
[13]
  Potency: inactive
[14]
  Potency: inactive

## NC(=O)c1cnccn1
[15]
  outcome: inactive

## Nc1ccc(C(=O)O)cc1
[15]
  outcome: inactive

## CCCCCCCCCCCCCCCC(=O)O
[15]
  outcome: inactive

## O=C(O)CCCc1ccc(N(CCCl)CCCl)cc1
[2]
  Z-AUC: 0.915 (inactive)
[2]; [16]
  Z-AUC: 0.822
[2]; measured here: PEO4 Z-AUC
  Z-AUC: 1.2
[4]; parasite line A
  activity, negative = inhibition: -9.59% (inactive)
[4]; parasite line B
  activity, negative = inhibition: 1.97% (inactive)
[5]
  Potency: inactive
[7]
  Potency: inactive
[8]
  Potency: inactive
[9]
  Potency: inactive
[10]
  Potency: inactive
[11]
  Potency: inactive
[12]
  Potency: inactive
[13]
  Potency: inactive
[14]
  Potency: inactive

## C=CCc1ccc(O)c(OC)c1
[15]
  outcome: inactive

## C[C@](O)(CS(=O)(=O)c1ccc(F)cc1)C(=O)Nc1ccc(C#N)c(C(F)(F)F)c1
[2]
  Z-AUC: 0.83 (inactive)
[2]; [16]
  Z-AUC: 0.549
[2]; measured here: PEO4 Z-AUC
  Z-AUC: 0.67
[5]
  Potency: inactive
[7]
  Potency: inactive
[8]
  Potency: inactive
[9]
  Potency: inactive
[10]
  Potency: inactive
[11]
  Potency: inactive
[12]
  Potency: inactive
[13]
  Potency: inactive
[14]
  Potency: inactive

## CN1C(=O)COc2c(C(=O)NC3CN4CCC3CC4)cc(Cl)cc21 (centres undefined)
[2]
  Z-AUC: -0.165 (inactive)
[2]; [16]
  Z-AUC: -0.0882
[2]; measured here: PEO4 Z-AUC
  Z-AUC: 0.485
[4]; parasite line A
  activity, negative = inhibition: 7.89% (inactive)
[4]; parasite line B
  activity, negative = inhibition: 7.46% (inactive)
[5]
  Potency: inactive
[7]
  Potency: inactive
[8]
  Potency: inactive
[9]
  Potency: inactive
[10]
  Potency: inactive
[11]
  Potency: inactive
[12]
  Potency: inactive
[13]
  Potency: inactive
[14]
  Potency: inactive

## CCC1(CC)C(=O)C=CNC1=O
[4]; parasite line A
  activity, negative = inhibition: 10.7% (inactive)
[4]; parasite line B
  activity, negative = inhibition: 6.45% (inactive)
[5]
  Potency: inactive
[6]
  Potency: inactive
[7]
  Potency: inactive
[8]
  Potency: inactive
[9]
  Potency: inactive
[10]
  Potency: inactive
[11]
  Potency: inactive
[12]
  Potency: inactive
[13]
  Potency: inactive
[14]
  Potency: inactive

## Cc1ncsc1CCCl
[4]; parasite line A
  activity, negative = inhibition: 12% (inactive)
[4]; parasite line B
  activity, negative = inhibition: 0.0082% (inactive)
[5]
  Potency: inactive
[6]
  Potency: inactive
[7]
  Potency: inactive
[8]
  Potency: inactive
[9]
  Potency: inactive
[10]
  Potency: inactive
[11]
  Potency: inactive
[12]
  Potency: inactive
[13]
  Potency: inactive
[14]
  Potency: inactive

## CCCC(C)(COC(N)=O)COC(N)=O
[4]; parasite line A
  activity, negative = inhibition: 5.3% (inactive)
[4]; parasite line B
  activity, negative = inhibition: 9.68% (inactive)
[5]
  Potency: inactive
[6]
  Potency: inactive
[7]
  Potency: inactive
[8]
  Potency: inactive
[9]
  Potency: inactive
[10]
  Potency: inactive
[11]
  Potency: inactive
[12]
  Potency: inactive
[13]
  Potency: inactive
[14]
  Potency: inactive
